According to PubChem BioAssay (NCI):
Values joined by “and” are separate entries in the source; they are usually repeats but may differ in a detail not shown here. Equal entries are not always repeated. This is part of a sample that, as a whole, favours compounds with a hit. Of some 83,000 tested, about 20% had one in any assay.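 Cells were grown in 96-well plates and exposed to the test compound at a single concentration for 48 hours; results are reported as percent growth, with values below 10 considered active.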

Experiments:
Assay in all cases: NCI-60 one-dose screen, 48 h (100 = growth as untreated, 0 = no growth, -100 = all killed)
Conditions in all cases: 10 µM unless noted
[1] = tested on: EKVX NSCLC
[2] = tested on: SN12C renal
[3] = tested on: UO-31 renal
[4] = tested on: TK-10 renal
[5] = tested on: ACHN renal
[6] = tested on: CAKI-1 renal
[7] = tested on: A498 renal
[8] = tested on: CCRF-CEM leukemia
[9] = tested on: MOLT-4 leukemia

Measured: growth

Nc1ccccc1SC1CC(=O)N(c2ccc(I)cc2)C1=O (stereo unspecified)
inactive: [1] 90.6% | [2] 91.8% | [3] 86.8% | [4] 106% | [5] 86% | [6] 81.7% | [7] 108% | [8] 89.7% | [9] 81.5%

COc1ccc([N+](=O)[O-])cc1OC
inactive: [1] 98.6% and 102% | [2] 99.6% and 108% | [3] 76.2% and 99.1% | [4] 98.9% and 108% | [5] 99% and 93.5% | [6] 93.8% and 102% | [7] 73.1% and 128% | [8] 89.6% and 102% | [9] 91.2% and 104%

OC(CC(c1ccccc1)c1cccc2ccccc12)(c1ccccc1)c1ccccc1 (stereo unspecified)
inactive: [1] 79.8% and 54.9% | [2] 91.3% and 84.9% | [4] 75.9% and 82.7% | [5] 83.9% and 93% | [6] 64.6% and 57% | [7] 73.4% and 89.7% | [8] 38.5% and 83.4% | [9] 77.3% and 52.7%

CCCC(=O)Oc1ccc(CC)cc1
inactive: [2] 98.5% | [3] 93.7% | [4] 97.2% | [5] 107% | [6] 96.1% | [7] 78.1% | [9] 101%

O=c1[nH]c(=O)c2[nH]c(=O)[nH]c2[nH]1
inactive: [1] 88.6% | [2] 99.7% | [3] 85.7% | [4] 92.1% | [5] 101% | [6] 101% | [7] 73.9% | [8] 114% | [9] 113%

O=C1c2ccccc2CN1c1ccccc1
inactive: [1] 113% | [2] 90.5% | [3] 121% | [4] 94.3% | [5] 99% | [6] 102% | [7] 101% | [8] 106% | [9] 85.2%

COC(=O)c1nc(N)nc(C(=O)OC)c1C(=O)c1cccc2ccccc12
inactive: [1] 103% | [2] 99.5% | [3] 89.7% | [4] 97.5% | [5] 106% | [6] 96.3% | [7] 105% | [8] 101% | [9] 112%

CN(C=O)c1ccccc1
inactive: [2] 93.3% | [3] 65.5% | [4] 121% | [5] 92% | [6] 88.2% | [7] 98% | [8] 95.7% | [9] 97.5%

CCC/C(=N/NC(N)=O)c1ccco1
inactive: [1] 89.7% | [2] 93% | [3] 90.6% | [4] 88.3% | [5] 94.9% | [6] 92.7% | [7] 68.1% | [8] 97.8% | [9] 80.3%

OCCSc1ccc(Cl)cc1
inactive: [1] 100% and 89.4% | [2] 104% and 93% | [4] 87.7% | [5] 99.6% and 95.1% | [6] 107% and 91.1% | [7] 107% and 88.9% | [8] 119% and 96.7% | [9] 118% and 91.7%

CC(=O)Oc1ccc(C(c2ccc(OC(C)=O)cc2)c2ccccn2)cc1
inactive: [1] 82.5% and 87.8% | [2] 29.3% and 30.9% | [3] 74.3% and 89.2% | [4] 77.1% and 86.1% | [5] 82.5% and 81.1% | [6] 100% and 117% | [7] 91.1% | [8] 98.8% and 90.9% | [9] 93.3% and 103%

COc1ccc(/C=N/NC(N)=S)cc1
inactive: [1] 64.1% | [2] 96.1% | [5] 101% | [6] 93.3% | [7] 73.4% | [8] 69.1% | [9] 136%
